Measured values: the supplement of paper PMC5662767

Tested on: Drosophila S2 cl14 SmoIP sensor cells
Experiment: normalized SmoIP GFP fluorescence (untreated unstimulated = 0%, untreated Hh-stimulated = 100%); higher = more Smo activation sensor fluorescence
Conditions: compound concentration: 2 uM, 24 h
[1] = stimulation: Hh conditioned medium (+Hh)
[2] = stimulation: mock conditioned medium (-Hh)
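Note: flow cytometry read-out as median GFP intensity of gated cells, compounds added 30 min before Hh-conditioned or mock medium, mock-treated cells serving as unstimulated baseline.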

| SMILES | normalized SmoIP GFP fluorescence [1] [%] | normalized SmoIP GFP fluorescence [2] [%] |
| --- | --- | --- |
| CC(C)c1cnn2c(NCc3ccccc3)cc(NCCCCCCN)nc12 | 105 | 10.7 |
| CCCNS(=O)(=O)Nc1ncnc(OCCOc2ncc(Br)cn2)c1-c1ccc(Br)cc1 [macitentan] | 126 | 15.2 |
| CCOc1cc2ncc(C#N)c(Nc3ccc(OCc4ccccn4)c(Cl)c3)c2cc1NC(=O)/C=C/CN(C)C [Neratinib(HKI-272)] | 105 | -15.6 |
